Source: the supplement of paper PMC10849652
About 8,800 targets were measured; listed, in parts, are those with a hit and a random draw of the rest. About 0.5% of all pairs of compound and target were hits.

Assays:
Assay in all cases: log2 fold change, soluble protein after heating vs DMSO (PISA); higher = thermal stabilisation; K562 lysate, 10 uM; active = over 0.2 and 3.5 SD of the protein, either way, in both replicates (recomputed)
[1] = compound: Cc1cn(-c2cc(NC(=O)c3ccc(C)c(Nc4nccc(-c5cccnc5)n4)c3)cc(C(F)(F)F)c2)cn1 [nilotinib]
Summary of the method: (§1)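 K562 pellets were dounce-homogenised in PBS pH 7.4 containing 1 mM MgCl2, and the crude extract, at 1 mg/mL protein, was exposed to 10 μM compound for 30 min. Aliquots were heated for 3 min across 48°C-58°C, pooled, brought to 0.5% NP-40 at 4°C and spun at 21,000xg for 90 min, with the supernatant taken as soluble protein. TMTpro 16plex LC-MS/MS with equalised channel sums quantified that protein. Values are log-two fold changes in thermal stability relative to solvent controls, taken from duplicates.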

[2] = compound: Cc1nc(Nc2n[nH]c3c2CN(C(=O)N[C@H](CN(C)C)c2ccccc2)C3(C)C)c2sccc2n1
Summary of the method: as §1

[3] = compound: Cc1nc(Nc2ncc(C(=O)Nc3c(C)cccc3Cl)s2)cc(N2CCN(CCO)CC2)n1 [dasatinib]
Summary of the method: as §1

[4] = compound: Cc1ncc(-c2ccnc(Nc3ccc(S(C)(=O)=O)cc3)n2)n1C(C)C
Summary of the method: as §1

[5] = compound: Cn1cc(-c2ccc3c(c2)CCN3C(=O)Cc2cccc(C(F)(F)F)c2)c2c(N)ncnc21
Summary of the method: as §1

[6] = compound: Cn1cc(CNCC2CCN(c3ncc(C(=O)NO)cn3)CC2)c2ccccc21 [quisinostat]
Summary of the method: as §1

[7] = compound: Cn1cncc1[C@@](N)(c1ccc(Cl)cc1)c1ccc2c(c1)c(-c1cccc(Cl)c1)cc(=O)n2C [tipifarnib]
Summary of the method: as §1

[8] = compound: NC(=O)Nc1cc(-c2cccc(F)c2)sc1C(=O)N[C@H]1CCCNC1
Summary of the method: as §1

[9] = compound: NC(=O)c1cnc(N[C@@H]2CCCC[C@@H]2N)nc1Nc1cccc(-n2nccn2)c1
Summary of the method: as §1

[10] = compound: NC1(c2ccc(-c3nc4ccn5c(=O)[nH]nc5c4cc3-c3ccccc3)cc2)CCC1
Summary of the method: as §1

Measured: log2 fold change

PGPEP1 (UniProt Q9NXJ5)
inactive: [1] 0.018 | [2] 0.019 | [3] -0.067 | [4] 0.07 | [5] 0.011 | [6] 0.041 | [7] -0.006 | [8] -0.033 | [9] -0.03 | [10] 0.033

PCBP2 isoform 3 (UniProt Q15366)
UniProt Q15366, sequence (Q15366 whole entry, looked up): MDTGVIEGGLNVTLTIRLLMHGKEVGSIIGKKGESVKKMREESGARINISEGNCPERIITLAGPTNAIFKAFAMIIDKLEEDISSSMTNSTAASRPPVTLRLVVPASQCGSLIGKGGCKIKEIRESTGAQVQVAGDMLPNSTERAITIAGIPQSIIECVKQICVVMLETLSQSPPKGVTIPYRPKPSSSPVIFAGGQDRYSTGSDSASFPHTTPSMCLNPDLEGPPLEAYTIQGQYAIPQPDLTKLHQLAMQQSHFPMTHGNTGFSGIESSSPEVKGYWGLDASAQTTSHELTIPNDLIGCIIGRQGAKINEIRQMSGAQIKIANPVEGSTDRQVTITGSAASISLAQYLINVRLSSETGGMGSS
inactive: [1] 0.019 | [2] -0.012 | [3] -0.019 | [4] 0.015 | [5] 0.039 | [6] 0.044 | [7] 0.005 | [8] 0 | [9] 0.005 | [10] 0.072

PDS5A (UniProt Q29RF7)
UniProt Q29RF7, sequence (Q29RF7 whole entry, looked up): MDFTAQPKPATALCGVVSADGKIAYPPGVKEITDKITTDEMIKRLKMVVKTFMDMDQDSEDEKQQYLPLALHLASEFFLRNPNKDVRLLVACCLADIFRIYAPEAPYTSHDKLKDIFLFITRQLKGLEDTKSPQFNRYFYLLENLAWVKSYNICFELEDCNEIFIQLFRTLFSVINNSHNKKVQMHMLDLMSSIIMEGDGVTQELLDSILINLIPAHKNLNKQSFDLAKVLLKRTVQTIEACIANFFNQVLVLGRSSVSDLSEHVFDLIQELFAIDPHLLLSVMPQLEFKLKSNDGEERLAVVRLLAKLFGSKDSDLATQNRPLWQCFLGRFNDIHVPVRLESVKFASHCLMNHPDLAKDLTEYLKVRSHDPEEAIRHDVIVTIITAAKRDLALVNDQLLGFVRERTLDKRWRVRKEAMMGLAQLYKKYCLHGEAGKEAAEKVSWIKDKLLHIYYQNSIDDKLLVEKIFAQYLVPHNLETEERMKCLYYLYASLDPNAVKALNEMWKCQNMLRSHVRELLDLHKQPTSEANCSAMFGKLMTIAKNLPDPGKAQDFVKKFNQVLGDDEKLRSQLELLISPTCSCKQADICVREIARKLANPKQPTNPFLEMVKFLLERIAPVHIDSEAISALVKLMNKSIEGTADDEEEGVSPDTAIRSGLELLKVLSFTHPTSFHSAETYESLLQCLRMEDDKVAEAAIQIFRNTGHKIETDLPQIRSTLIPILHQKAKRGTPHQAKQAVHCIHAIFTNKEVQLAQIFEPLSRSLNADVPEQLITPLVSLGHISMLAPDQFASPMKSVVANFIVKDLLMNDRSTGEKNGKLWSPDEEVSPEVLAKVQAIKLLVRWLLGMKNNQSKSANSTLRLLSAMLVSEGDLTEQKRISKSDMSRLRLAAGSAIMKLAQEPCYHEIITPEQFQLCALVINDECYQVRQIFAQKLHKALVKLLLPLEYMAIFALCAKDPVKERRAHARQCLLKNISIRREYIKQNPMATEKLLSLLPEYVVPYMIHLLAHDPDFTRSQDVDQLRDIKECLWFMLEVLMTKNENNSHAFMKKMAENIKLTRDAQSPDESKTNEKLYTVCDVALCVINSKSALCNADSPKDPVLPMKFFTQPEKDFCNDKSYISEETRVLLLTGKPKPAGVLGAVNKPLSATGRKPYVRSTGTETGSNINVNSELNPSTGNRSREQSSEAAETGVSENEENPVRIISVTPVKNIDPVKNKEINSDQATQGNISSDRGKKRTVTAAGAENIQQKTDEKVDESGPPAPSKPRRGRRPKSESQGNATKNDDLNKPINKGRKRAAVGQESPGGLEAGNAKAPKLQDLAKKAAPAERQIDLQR
inactive: [1] -0.013 | [2] -0.002 | [3] -0.081 | [4] -0.003 | [5] 0.008 | [6] -0.113 | [7] 0.001 | [8] 0.047 | [9] 0.011 | [10] -0.023

PIP5K1A (UniProt Q99755)
inactive: [1] -0.091 | [2] 0.011 | [3] -0.137 | [4] -0.082 | [5] 0.033 | [6] -0.165 | [7] 0.032 | [8] 0.034 | [9] -0.041 | [10] 0.01

PDCD10 (UniProt Q9BUL8)
inactive: [1] 0.006 | [2] 0.121 | [3] 0.077 | [4] 0.03 | [5] 0.013 | [6] -0.053 | [7] -0.005 | [8] 0.114 | [9] -0.018 | [10] 0.004

PHLDB1 (UniProt Q86UU1)
UniProt Q86UU1, sequence (Q86UU1 whole entry, looked up): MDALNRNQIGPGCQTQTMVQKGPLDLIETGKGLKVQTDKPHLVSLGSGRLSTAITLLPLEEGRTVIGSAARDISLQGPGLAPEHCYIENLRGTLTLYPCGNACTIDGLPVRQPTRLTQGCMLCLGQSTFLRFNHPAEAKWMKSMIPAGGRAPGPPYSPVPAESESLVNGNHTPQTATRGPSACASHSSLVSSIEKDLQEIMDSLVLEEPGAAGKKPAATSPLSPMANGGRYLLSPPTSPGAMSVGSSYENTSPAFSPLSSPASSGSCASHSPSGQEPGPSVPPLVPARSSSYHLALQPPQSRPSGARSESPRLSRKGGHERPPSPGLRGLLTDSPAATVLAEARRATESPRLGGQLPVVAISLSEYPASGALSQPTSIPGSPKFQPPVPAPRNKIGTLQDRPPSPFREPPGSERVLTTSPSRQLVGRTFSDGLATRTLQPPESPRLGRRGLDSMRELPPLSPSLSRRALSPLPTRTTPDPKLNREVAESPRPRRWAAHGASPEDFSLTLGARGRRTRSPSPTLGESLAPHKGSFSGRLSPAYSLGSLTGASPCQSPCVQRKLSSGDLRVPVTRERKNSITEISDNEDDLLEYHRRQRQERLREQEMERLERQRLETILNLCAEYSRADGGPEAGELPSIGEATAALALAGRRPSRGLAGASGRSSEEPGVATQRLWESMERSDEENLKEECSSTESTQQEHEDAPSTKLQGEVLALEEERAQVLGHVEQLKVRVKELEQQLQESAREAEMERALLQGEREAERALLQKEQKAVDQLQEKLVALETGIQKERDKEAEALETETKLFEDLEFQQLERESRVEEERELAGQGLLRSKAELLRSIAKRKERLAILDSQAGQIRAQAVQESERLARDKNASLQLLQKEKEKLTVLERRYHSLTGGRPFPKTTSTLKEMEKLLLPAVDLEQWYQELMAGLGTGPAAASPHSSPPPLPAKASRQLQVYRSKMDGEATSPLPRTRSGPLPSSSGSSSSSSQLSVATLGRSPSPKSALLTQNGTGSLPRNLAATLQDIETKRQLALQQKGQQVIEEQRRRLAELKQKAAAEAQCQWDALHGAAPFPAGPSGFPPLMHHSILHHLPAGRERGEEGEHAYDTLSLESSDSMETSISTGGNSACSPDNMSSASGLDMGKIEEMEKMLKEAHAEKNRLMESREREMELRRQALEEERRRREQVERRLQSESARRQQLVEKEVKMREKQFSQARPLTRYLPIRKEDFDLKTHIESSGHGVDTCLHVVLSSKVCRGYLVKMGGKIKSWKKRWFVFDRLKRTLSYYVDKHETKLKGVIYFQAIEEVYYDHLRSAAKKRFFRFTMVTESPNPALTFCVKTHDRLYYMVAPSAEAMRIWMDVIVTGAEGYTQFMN
inactive: [1] -0.035 | [2] -0.012 | [3] 0.002 | [4] -0.006 | [5] -0.046 | [6] -0.243 | [7] -0.003 | [8] 0.028 | [9] -0.036 | [10] 0.004

PRPF6 (UniProt O94906)
inactive: [1] -0.001 | [2] 0.021 | [3] -0.036 | [4] -0.005 | [5] 0.026 | [6] -0.067 | [7] 0.008 | [8] 0.044 | [9] 0.022 | [10] -0.019

PHKA1 (UniProt P46020)
inactive: [1] -0.059 | [2] 0.14 | [3] -0.138 | [4] -0.007 | [5] 0.029 | [6] -0.072 | [7] -0.021 | [9] 0.091 | [10] -0.053
active: [8] 0.272

PUF60 (UniProt Q9UHX1)
inactive: [1] -0.006 | [2] -0.002 | [3] -0.025 | [4] 0.011 | [5] -0.017 | [6] 0.073 | [7] 0.016 | [8] -0.017 | [9] -0.001 | [10] 0.021

PPT2, A0A140T9Y1
inactive: [1] -0.054 | [2] 0.086 | [4] 0.089 | [7] 0.1

PFKFB4 (UniProt Q16877)
inactive: [3] 0.009 | [5] -0.045 | [6] 0.059 | [8] -0.024 | [9] 0.015 | [10] 0.013

PCBP2 (UniProt F8VRH0)
inactive: [1] -0.221 | [2] -0.532 | [4] -0.063 | [6] 0.034 | [7] -0.167 | [8] -0.059 | [9] 0.232 | [10] 0.003

PFN1 (UniProt I3L3D5)
inactive: [1] -0.009 | [2] -0.088 | [4] 0.108 | [7] 0.006 | [9] 0.04

PIK3CG (UniProt P48736)
UniProt P48736, sequence (P48736 whole entry, looked up): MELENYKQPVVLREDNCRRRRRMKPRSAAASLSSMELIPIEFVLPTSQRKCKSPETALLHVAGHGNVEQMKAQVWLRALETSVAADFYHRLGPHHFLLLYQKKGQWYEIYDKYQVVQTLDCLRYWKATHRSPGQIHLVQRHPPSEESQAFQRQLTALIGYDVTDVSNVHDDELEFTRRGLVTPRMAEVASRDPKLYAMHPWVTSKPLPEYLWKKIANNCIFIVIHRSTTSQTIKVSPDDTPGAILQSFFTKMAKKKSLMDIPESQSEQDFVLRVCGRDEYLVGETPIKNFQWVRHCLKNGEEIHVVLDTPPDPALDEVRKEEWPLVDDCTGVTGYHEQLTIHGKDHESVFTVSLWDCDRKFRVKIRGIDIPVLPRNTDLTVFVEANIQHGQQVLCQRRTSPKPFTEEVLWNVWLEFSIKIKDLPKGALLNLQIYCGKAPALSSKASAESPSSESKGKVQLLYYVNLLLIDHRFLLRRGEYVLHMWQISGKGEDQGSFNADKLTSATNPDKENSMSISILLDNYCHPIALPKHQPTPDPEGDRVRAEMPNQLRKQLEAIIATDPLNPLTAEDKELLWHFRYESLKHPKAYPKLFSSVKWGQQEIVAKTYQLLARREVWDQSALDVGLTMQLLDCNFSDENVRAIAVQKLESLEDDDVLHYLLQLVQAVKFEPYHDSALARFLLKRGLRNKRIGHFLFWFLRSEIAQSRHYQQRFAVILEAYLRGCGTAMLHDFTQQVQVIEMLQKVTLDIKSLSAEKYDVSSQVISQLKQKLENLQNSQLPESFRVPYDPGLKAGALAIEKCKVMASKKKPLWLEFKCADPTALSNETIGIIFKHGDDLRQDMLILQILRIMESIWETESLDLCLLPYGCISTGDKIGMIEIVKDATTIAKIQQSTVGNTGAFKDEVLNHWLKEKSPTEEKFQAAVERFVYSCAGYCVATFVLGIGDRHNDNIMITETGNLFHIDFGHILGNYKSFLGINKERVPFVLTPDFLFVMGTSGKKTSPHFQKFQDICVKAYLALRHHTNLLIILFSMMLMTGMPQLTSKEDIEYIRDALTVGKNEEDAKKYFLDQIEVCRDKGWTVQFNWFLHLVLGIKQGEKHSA
inactive: [1] 0.004 | [2] -0.022 | [4] 0.079 | [5] 0.097 | [6] -0.139 | [7] 0.003 | [8] 0.013 | [10] -0.017

PHGDH, A0A286YFE1
inactive: [3] 0.086 | [5] 0.258 | [9] -0.29

PIM1 isoform 2 (UniProt P11309)
UniProt P11309, sequence (P11309 whole entry, looked up): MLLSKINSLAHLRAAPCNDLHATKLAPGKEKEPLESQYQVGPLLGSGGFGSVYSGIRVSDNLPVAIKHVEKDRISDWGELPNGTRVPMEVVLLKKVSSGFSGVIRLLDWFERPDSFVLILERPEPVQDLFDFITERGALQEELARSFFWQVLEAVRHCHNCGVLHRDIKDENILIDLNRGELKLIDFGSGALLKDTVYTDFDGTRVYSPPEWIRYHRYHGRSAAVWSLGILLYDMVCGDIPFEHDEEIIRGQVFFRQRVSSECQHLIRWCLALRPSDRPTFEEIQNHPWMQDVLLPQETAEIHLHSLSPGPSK
inactive: [1] 0.059 | [2] -0.025 | [3] -0.033 | [4] 0.063 | [5] 0.112 | [6] -0.085 | [7] 0.061 | [8] 0.038 | [10] -0.146

PUF60 isoform 2 (UniProt Q9UHX1)
inactive: [1] -0.011 | [2] -0.027 | [4] 0.05 | [6] 0.013 | [7] 0.023 | [8] 0.017 | [9] -0.016 | [10] -0.184

PPP2R5C isoform 2 (UniProt Q13362)
UniProt Q13362, sequence (Q13362 whole entry, looked up): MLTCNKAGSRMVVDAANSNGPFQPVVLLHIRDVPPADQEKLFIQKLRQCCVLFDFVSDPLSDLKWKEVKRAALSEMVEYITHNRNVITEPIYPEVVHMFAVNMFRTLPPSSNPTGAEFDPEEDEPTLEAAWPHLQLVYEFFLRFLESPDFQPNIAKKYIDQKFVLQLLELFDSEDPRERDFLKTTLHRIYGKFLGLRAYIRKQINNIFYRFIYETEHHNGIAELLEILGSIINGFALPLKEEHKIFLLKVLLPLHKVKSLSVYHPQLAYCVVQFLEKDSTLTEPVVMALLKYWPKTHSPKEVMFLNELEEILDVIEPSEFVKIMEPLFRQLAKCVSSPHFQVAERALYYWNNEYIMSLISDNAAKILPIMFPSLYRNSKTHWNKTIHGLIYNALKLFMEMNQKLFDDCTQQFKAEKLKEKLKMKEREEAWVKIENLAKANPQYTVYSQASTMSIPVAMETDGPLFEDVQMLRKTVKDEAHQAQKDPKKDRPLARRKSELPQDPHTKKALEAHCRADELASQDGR
active: [6] 0.347
inactive: [1] -0.028 | [2] 0.021 | [3] -0.02 | [4] -0.068 | [5] 0.028 | [7] 0.028 | [8] -0.284 | [10] -0.051

POM121C (UniProt A8CG34)
inactive: [9] 0.022 | [10] -0.09

PICALM (UniProt H0YCY1)
inactive: [10] 0.013

POLR2M (UniProt Q6EEV4)
inactive: [3] 0.02 | [5] -0.2 | [6] 0.011 | [8] 0.032 | [9] -0.015 | [10] 0.076

PDIA4, A0A499FI48
inactive: [3] -0.004 | [5] 0.044 | [6] -0.02 | [8] 0.164
